PubChem BioAssay AID1751 (National Center for Advancing Translational Sciences (NCATS), 2009)
“And” between values parts separate entries of the source, which are not always exact repeats. Equal entries are not always repeated. Inconclusive results are not listed. The source made the active and inactive calls. Calls follow the shape of the dose curve; as a rule, active = well fitted activation curve with a large enough effect; inconclusive = small, poorly fitted or top-dose-only effect; inactive = no such curve, though single readings can be large or run the other way.

target: Pyruvate kinase PKM (Homo sapiens) (UniProt P14618); test: Confirmation Concentration-Response Assay for Activators of Human Muscle isoform 2 Pyruvate Kinase; conditions: purified hPK-M2, Kinase-Glo ATP luminescence, 1 h; series mostly up to 57.5 µM
Sequence (P14618 whole entry, looked up, canonical isoform): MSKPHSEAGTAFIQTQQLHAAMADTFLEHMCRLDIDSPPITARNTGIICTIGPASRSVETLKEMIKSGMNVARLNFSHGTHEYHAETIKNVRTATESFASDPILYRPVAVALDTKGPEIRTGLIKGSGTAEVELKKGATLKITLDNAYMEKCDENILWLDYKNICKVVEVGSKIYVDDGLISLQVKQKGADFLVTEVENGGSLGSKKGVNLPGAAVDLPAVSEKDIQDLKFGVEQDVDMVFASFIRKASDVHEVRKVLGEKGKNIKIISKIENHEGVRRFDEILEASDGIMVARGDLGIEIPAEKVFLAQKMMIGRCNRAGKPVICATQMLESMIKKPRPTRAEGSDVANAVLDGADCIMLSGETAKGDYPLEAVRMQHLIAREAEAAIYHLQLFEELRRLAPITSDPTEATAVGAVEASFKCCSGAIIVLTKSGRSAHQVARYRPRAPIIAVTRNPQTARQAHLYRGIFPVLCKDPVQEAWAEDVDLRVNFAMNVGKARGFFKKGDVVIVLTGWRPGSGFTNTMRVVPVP
Source text: NIH Chemical Genomics Center [NCGC] Matthew G. Vander Heiden, M.D., Ph.D. [Harvard Medical School, 77 Avenue Louis Pasteur, Boston, MA 02115] MLPCN Grant: 1 R03 MH085679-01 NCGC Assay Overview: Human pyruvate kinase muscle 2 (hPK-M2) enzyme was supplied as a highly purified (>95% pure) preparation from Harvard Medical School and assayed for its ability to generate ATP from ADP using phosphoenolpyruvate (PEP) as a substrate. ATP generation was detected in a coupled reaction by luciferase-mediated luminescence, an ATP-dependent process. Pyruvate kinase substrates, PEP and ADP, were present in the assay at Km and approximately 10-fold below Km respectively. The enzyme was assayed at an intermediate level of activity to screen for both inhibitors and activators.
NCGC Assay Protocol Summary: Three uL of substrate mix (at r.t.) in assay buffer (50 mM Imidazole pH7.2, 50 mM KCl, 7 mM MgCl2, 0.01% Tween 20, 0.05% BSA) was dispensed into white solid bottom 1,536 well microtiter plates so that the final concentrations of substrates in the assay were 0.1 mM ADP and 0.5 mM PEP. 23 nL of compound were delivered by a pin tool and 1 uL of enzyme mix (final concentration of 0.1 nM) in assay buffer (4 degree Celsius) was added. Plates were incubated at room temperature for 1 hour. Two uL of detection mix (Kinase-Glo, Promega; at 4 degree Celsius protected from light) was added and luminescence read by a ViewLux (Perkin Elmer) at 1 second exposure/plate. Data were normalized to the uninhibited (column 3) and AC100 inhibition (no enzyme in column 2). To monitor activation, the first column contained a titration of the activator, NCGC00031955-03 (16-point 1:2 dilutions in duplicate starting at 57 uM) and the first 16 rows of column 4 contained 57 uM of NCGC00031955-03.

Row | SMILES | Potency
1 | COc1ccc(Cn2ncc3c4sc(C)cc4n(C)c3c2=O)cc1 | 20.1 nM (active)
2 | Cc1ccc(S(=O)(=O)N2CCCN(S(=O)(=O)c3ccc4c(c3)OCCO4)CC2)cc1 | 398 nM (active)
3 | CCCc1noc(-c2ccc(-c3ccccc3)cc2)n1 | inactive
4 | O=S(=O)(c1ccc2c(c1)OCCO2)C1CCN(S(=O)(=O)c2c(F)cccc2F)CC1 | 713 nM (active)
5 | O=S(=O)(NC1CCN(S(=O)(=O)c2ccc3c(c2)OCCO3)C1)c1c(F)cccc1F (stereo not given) | 17900 nM (active)
6 | Cc1cc2c(s1)c1cnn(Cc3ccccc3)c(=O)c1n2C | 45 nM (active)
7 | CSc1cc2c(s1)c1cnn(Cc3ccccc3F)c(=O)c1n2C | 14.2 nM (active)
8 | CC(C)c1cc2c(s1)c1cnn(Cc3ccccc3F)c(=O)c1n2C | 101 nM (active)
9 | C[C@H]1CN(S(=O)(=O)c2ccc3c(c2)OCCO3)CCN1S(=O)(=O)c1c(F)cccc1F | 8970 nM (active)
10 | C[C@@H]1CN(S(=O)(=O)c2ccc3c(c2)OCCO3)CCN1S(=O)(=O)c1c(F)cccc1F | 2530 nM (active)
11 | O=S(=O)(NC1CCN(S(=O)(=O)c2c(F)cccc2F)C1)c1ccc2c(c1)OCCO2 (stereo not given) | 11300 nM (active)
12 | O=S(=O)(c1ccc2c(c1)OCCO2)N1CCN(S(=O)(=O)c2cc(F)c(F)cc2F)CC1 | 71.3 nM (active)
13 | Cc1cc2c(s1)c1cnn(Cc3cccc(Cn4ncc5c6sc(C)cc6n(C)c5c4=O)c3F)c(=O)c1n2C | 16000 nM (active)
14 | Cn1ccc2cc(S(=O)(=O)N3CCN(S(=O)(=O)c4c(F)cccc4F)CC3)ccc21 | 318 nM (active)
15 | Cc1cc2c(s1)c1cnn(Cc3ccc(F)cc3)c(=O)c1n2C | 25.3 nM (active)
16 | CN1CCOc2ccc(S(=O)(=O)N3CCN(S(=O)(=O)c4c(F)cccc4F)CC3)cc21 | 2010 nM (active)
17 | COc1cc2c(s1)c1cnn(Cc3ccccc3F)c(=O)c1n2C | 40.1 nM (active)
18 | O=S(=O)(NCCCCNS(=O)(=O)c1c(F)cccc1F)c1ccc2c(c1)OCCO2 | 5050 nM (active)
19 | Cc1cc2c(s1)c1cnn(Cc3c(F)cccc3Cl)c(=O)c1n2C | 40.1 nM (active)
20 | COc1cc(F)c(S(=O)(=O)N2CCN(S(=O)(=O)c3ccc4c(c3)OCCO4)CC2)c(F)c1 | 17.9 nM (active)

Row | SMILES | Potency
21 | O=C1CN(S(=O)(=O)c2ccc3c(c2)OCCO3)CCN1S(=O)(=O)c1c(F)cccc1F | 2250 nM (active)
22 | O=S(=O)(NCCNS(=O)(=O)c1c(F)cccc1F)c1ccc2c(c1)OCCO2 | 20100 nM (active)
23 | O=S(=O)(c1ccc2c(c1)OCCO2)N1CCN(S(=O)(=O)c2c(F)cccc2F)CC1 | 35.7 nM (active)
24 | O=S(=O)(c1ccc2c(c1)OCCO2)N1CCN(S(=O)(=O)c2ccccn2)CC1 | 505 nM (active)
25 | CC(=O)c1cc2c(s1)c1cnn(Cc3ccccc3F)c(=O)c1n2C | 7.1 nM (active)
26 | COc1cccc(S(=O)(=O)N2CCN(S(=O)(=O)c3ccc4c(c3)OCCO4)CC2)c1 | 63.5 nM (active)
27 | O=S(=O)(NCCCCCNS(=O)(=O)c1c(F)cccc1F)c1ccc2c(c1)OCCO2 | 2010 nM (active)
28 | CC(=O)Nc1cc2c(s1)c1cnn(Cc3ccccc3F)c(=O)c1n2C | 17900 nM (active)
29 | O=S(=O)(c1ccc2c(c1)OCCO2)N1CCN(S(=O)(=O)c2c(F)ccc(O)c2F)CC1 | 31.8 nM (active)
30 | Cc1cc2c(s1)c1cnn(Cc3cccc(F)c3F)c(=O)c1n2C | 113 nM (active)
31 | O=S(=O)(NCC1CN(S(=O)(=O)c2ccc3c(c2)OCCO3)C1)c1c(F)cccc1F | 4010 nM (active)
32 | O=S(=O)(c1ccc2c(c1)OCCO2)N1CCN(S(=O)(=O)c2ccccc2F)CC1 | 56.6 nM (active)
33 | O=S(=O)(NC1CCC(NS(=O)(=O)c2c(F)cccc2F)CC1)c1ccc2c(c1)OCCO2 (stereo not given) | 1.27 µM (active) and 22.5 µM (active)
34 | Cc1ccc(-c2nnc3ccc(SC(C)C(=O)O)nn23)cc1 (stereo not given) | inactive
35 | Cc1cc2c(s1)c1cnn(Cc3ccc(C(F)(F)F)cc3)c(=O)c1n2C | 318 nM (active)
36 | Cc1cc2c(s1)c1cnn(Cc3ccc(F)c(F)c3F)c(=O)c1n2C | 713 nM (active)
37 | Cc1cc2c(s1)c1cnn(Cc3ccc(S(C)(=O)=O)cc3)c(=O)c1n2C | 4500 nM (active)
38 | COC(=O)c1cc2c(s1)c1cnn(Cc3ccccc3F)c(=O)c1n2C | 39.1 nM (active)
39 | CC(O)c1cc2c(s1)c1cnn(Cc3ccccc3F)c(=O)c1n2C (stereo not given) | 113 nM (active)
40 | CCn1c2cc(C)sc2c2cnn(Cc3ccccc3F)c(=O)c21 | 4010 nM (active)
